# Screens: PubChem, National Center for Advancing Translational Sciences (NCATS)
# Shown are actives, neighbours in structure and some others; about 3.1% of the full set was active somewhere.
# D3 antag: qHTS of D3 Dopamine Receptor Antagonist: qHTS; AID 652054, 2013; max response, negative = inhibition, %; D(3) dopamine receptor (Homo sapiens), P35462; D3R cells, DiscoveRx beta-arrestin luminescence, antagonist mode; active compounds read low; 360,000 compounds, 2.5% hits; in the data active = max response below about -50%; inconclusive = no clear call, values can overlap the other calls; note: % is set by controls: 0 for no effect and ±100 for the full control effect
#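 Cells plated overnight at 1500 cells/well, then exposed to library compounds with dopamine controls for 90 minutes at 37 degrees C. DiscoveRx reagent added for 30–60 minutes at room temperature; luminescence read, quantitative HTS format.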
# RGS4 inhibitor: Inhibitors of Regulator of G Protein Signaling (RGS) 4: qHTS; 390,000 compounds, 0.039% hits; Regulator of G-protein signaling 4 (Homo sapiens), P49798; Potency, µM (series often up to 114 µM), for the others: at the top dose activity change, negative = inhibition, most hits filed as inhibitors; Transcreener GDP fluorescence polarization, RGS4-accelerated GTP hydrolysis; AID 504845, 2011; active = well fitted inhibition curve with a large enough effect; inconclusive = small, poorly fitted or top-dose-only effect; inactive = no such curve, though single readings can be large or run the other way; note: potency is the fitted concentration of half-maximal effect; % is set by controls: 0 for no effect and ±100 for the full control effect; nearly all actives have a fitted effect of over 75% in size
# Target sequence (P49798 whole entry, looked up): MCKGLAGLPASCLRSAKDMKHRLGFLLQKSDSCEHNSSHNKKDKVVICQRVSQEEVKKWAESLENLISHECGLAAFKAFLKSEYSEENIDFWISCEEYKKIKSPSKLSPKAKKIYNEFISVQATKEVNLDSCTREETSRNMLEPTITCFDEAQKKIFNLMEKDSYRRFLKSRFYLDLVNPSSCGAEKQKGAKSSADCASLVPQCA
#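 MLSMR compounds (23 nl, pin-transferred) preincubated 10 min at room temperature with a 500nM (2x) first reagent, then RGS4 at 900nM (2x) plus Transcreener GDP mix added; fluorescence polarization (620/688 nm) read before and after 90 min at 30 °C.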
# DRD3 agonist: qHTS of D3 Dopamine Receptor Agonist: qHTS | D(3) dopamine receptor (Homo sapiens), P35462 | D3R DiscoveRx beta-arrestin cells, luminescence, 90 min | max activation, % | 410,000 compounds, 0.58% hits; in the data active = max activation above about 30%; note: 0% is about no effect
#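 Agonist mode: compounds and dopamine controls were applied to plated cells for 90 min at 37 degrees C after an overnight attachment at 1500 cells/well. Luminescent read-out followed 30 - 60 minutes at room temperature with DiscoveRx detection reagent.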
# uPA generation: qHTS for Inhibitors of Cell Surface uPA Generation; 330,000 compounds, 0.31% hits; AID 540303, 2011; cell surface uPA generation assay, qHTS; Potency, µM (highest dose often 38.3 µM), without a hit: at the highest dose activity change, negative = inhibition, hits mostly inhibitors; active = well fitted inhibition curve with a large enough effect; inconclusive = small, poorly fitted or top-dose-only effect; inactive = no such curve, though single readings can be large or run the other way; tested in mouse RAW 264.7 cells; note: potency is the fitted concentration of half-maximal effect; % is set by controls: 0 for no effect and ±100 for the full control effect; nearly all actives have a fitted effect of over 55% in size
# Numbers without * were called inactive; u = inconclusive; x = not tested or not shown; [ ] = remark or other dose.
SMILES,D3 antag,RGS4 inhibitor,DRD3 agonist,uPA generation
O=C(O)c1cccc2c3c([nH]c12)CCCC3,4.8,22.7%,5.1,7.8%
CCOc1ccc2oc(=O)cc(CN3CCN(Cc4ccccc4)CC3)c2c1,0.6,-4.4%,-19.9,1.0%
COc1ccc(CC2(CO)CCN(Cc3cc4ccccc4o3)CC2)cc1,-56.2*,8.4%,24.9,1.6%
O=C(NC1CCCCCCC1)c1ccc(S(=O)(=O)N2CCCC2)cc1,-52.8*,10.0%,3.4,2.2%
Cc1ccc(OCC(O)Cn2c(N)nc3c2c(=O)n(C)c(=O)n3C)cc1 (configuration not stated),2.6,37.9%,52.8*,-2.1%
C/C(=N/NC(N)=S)c1cc2ccc(O)cc2oc1=O,37.6,-45.5%,8.0,-13.7%
COc1cc2c(-c3ccc(C)cc3)nc3c(c(C)nn3-c3ccccc3)c2cc1OC,x,-2.3%,4.2,x
CCN(CC)c1ccc(N=Nc2ccc(S(=O)(=O)N(C)C)cc2)c(S(=O)(=O)NCC[n+]2ccccc2)c1,x,x,8.7,x
O=C(/C=C/c1ccccc1)N1CCN(CC(O)COc2ccccc2)CC1 (configuration not stated),-71.1*,0.5%,-10.3,-2.1%
c1cnc2cc3c(cc2n1)[C@@H]1CNC[C@H]3C1,x,x,4.0,x
CCc1ccc(C(=O)c2cn(Cc3ccccc3)c3cc(OC)c(OC)cc3c2=O)cc1,x,8.1%,-5.2,x
COCCN(C(=O)COC(=O)c1ccco1)c1c(N)n(Cc2ccccc2)c(=O)[nH]c1=O,-4.1,0.7%,5.2,4.6%
O=C(NCCN1CCOCC1)c1ccc(Cl)cc1,-68.8*,-2.9%[56.9 µM],-71.5,6.9%
COc1cccc(NC(=S)N/N=C2/CCCCc3ccccc32)c1,-59.5*,-15.9%,-15.9,-3.1%
O=C(COC(=O)C1CC2C=CC1C2)Nc1cccc(S(=O)(=O)N2CCCCC2)c1 (configuration not stated),7.4,-8.6%,31.4*,-11.4%
CCOC(=O)C1=C(C)N(Cc2ccccc2)C(=O)NC1c1ccccc1OS(=O)(=O)c1ccccc1[N+](=O)[O-] (configuration not stated),0.0,3.4%,45.6*,-0.8%
CC(=O)c1c(C)cc(C)c(CSc2nc(C)cc(=O)[nH]2)c1C,452.4,6.8%,69.0*,-8.7%
Cc1ccc(S(=O)(=O)N(C)c2ccc(C(=O)NCC(c3ccccc3)N3CCCC3)cc2)cc1 (configuration not stated),-64.3*,x,-15.2,x
CCN1CCN(C(c2ccccc2)c2c(O)cc(C)n(CCOC)c2=O)CC1 (configuration not stated),x,-7.8%,-21.4,x
OCCC1CN(Cc2ccc(F)cc2)CCN1CCCc1ccccc1 (configuration not stated),-57.7*,-7.8%,-17.6,-9.5%
CCOC(=O)c1c(C2COc3ccccc3O2)csc1NC(=O)c1ccccc1 (configuration not stated),-7.8,-21.8%,33.2*,x
COc1ccc(Cn2c(CO)cnc2SCc2ccc(F)cc2)cc1,x,5.0%,-1.2,x
COc1ccc(NS(=O)(=O)c2cccc(C(=O)NCC(c3ccc(OC)cc3)N3CCCCC3)c2)cc1 (configuration not stated),-56.5*,0.4%,-14.2,-9.0%
Cc1cc(C)nc(SC2=CS(=O)(=O)c3ccccc32)n1,16.6,9.8%,2.0,-7.0%
O=[N+]([O-])c1ccc(N/N=C/c2sc(N3CCOCC3)nc2-c2ccccc2)c(S(=O)(=O)Nc2ccc(Cl)cc2)c1,-70.1*,-12.0%,-29.4,u
SMILES,D3 antag,RGS4 inhibitor,DRD3 agonist,uPA generation
Cc1ccc(-n2c(CCc3nc4ccccc4[nH]3)n[nH]c2=S)cc1,-50.9*,u,-19.0,-0.8%
O=C(O)Cc1c(O)ccc2ccccc12,u,-7.8%,0.2,7.2%
O=S1(=O)C=C[C@@H](CO)N1Cc1ccc(Br)cc1,0.9,x,4.5,x
CCOP(=O)(c1ccc(N(C)C)cc1)C(O)c1cccnc1 (configuration not stated),-1.9,16.1%,11.8,3.3%
COc1ccccc1NC(=O)c1cccc(S(=O)(=O)N2CCOCC2)c1,-51.6*,-15.2%,2.8,-4.7%
COc1cccc(-c2oc3ccc(C)cc3c(=O)c2O)c1,x,0.8%,24.2,x
COc1ccccc1NC(=O)Cn1nnc(C(=O)Nc2ccccc2Br)c1N,x,-24.0%,6.6,x
